Sampled rows, rich in hits. Any-hit rate of the full collection: about 3.5%.
GPR151 ag = human GPR151 activation; Q8TDV0; PathHunter beta-arrestin GPR151 cells, luminescence; activation, % at 11.2 µM; 650,000 compounds, 1% hits; AID 1508602; in the data active means activation above about 4.9%;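 further: 0% = median of compound wells and 100% = cells with positive control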
MITF inh = human MITF inhibition, primary screen. O75030. 650,000 compounds, 0.91% hits. AID 1259374. AlphaScreen MITF homodimerization, bead proximity signal. inhibition, % at 2.6 µM; in the data active means inhibition above about 50%;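 further: 0% = vehicle wells with protein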
FBW7 activator = human FBW7 E3 ligase activation, primary screen | AID 1259310 | AlphaScreen FBW7–phospho-cyclin E peptide binding, activator screen | 650,000 compounds, 0.13% hits | normalized activity (activation), % at 26.1 µM; in the data active means normalized activity above about 1.9%;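 further: purified mutant Fbw7 with reduced substrate affinity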
Target sequence (Q969H0 whole entry, looked up): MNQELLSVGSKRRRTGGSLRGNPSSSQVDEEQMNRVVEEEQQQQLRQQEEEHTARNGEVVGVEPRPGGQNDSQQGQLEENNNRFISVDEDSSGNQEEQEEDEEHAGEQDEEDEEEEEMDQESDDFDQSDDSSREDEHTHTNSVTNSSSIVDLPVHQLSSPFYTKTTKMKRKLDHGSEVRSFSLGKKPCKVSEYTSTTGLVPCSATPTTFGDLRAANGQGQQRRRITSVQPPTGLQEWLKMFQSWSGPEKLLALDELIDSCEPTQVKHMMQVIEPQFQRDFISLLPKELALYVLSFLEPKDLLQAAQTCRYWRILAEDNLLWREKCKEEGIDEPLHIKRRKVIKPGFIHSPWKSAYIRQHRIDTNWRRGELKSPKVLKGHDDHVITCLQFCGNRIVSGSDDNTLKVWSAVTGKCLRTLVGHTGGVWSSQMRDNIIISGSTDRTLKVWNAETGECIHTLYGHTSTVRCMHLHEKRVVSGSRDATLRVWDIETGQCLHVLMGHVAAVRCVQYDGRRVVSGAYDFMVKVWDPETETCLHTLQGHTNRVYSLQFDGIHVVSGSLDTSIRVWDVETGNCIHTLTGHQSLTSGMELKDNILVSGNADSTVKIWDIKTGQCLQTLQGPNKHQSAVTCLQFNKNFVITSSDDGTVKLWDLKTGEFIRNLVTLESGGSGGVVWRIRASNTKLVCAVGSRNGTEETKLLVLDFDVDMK
TEAD-YAP inh = TEAD-YAP interaction inhibition; inhibition, % at 9.12 µM; AID 1259422; HEK-TIYL cells, TEAD-Gal4/YAP UAS-luciferase luminescence; 640,000 compounds, 1.4% hits; in the data active means inhibition above about 32%;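 further: 0% = median of test compound wells and 100% = reference inhibitor wells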
GPR151 conf act = confirmation of human GPR151 activators; shares compounds with GPR151 ag; GPR151 PathHunter beta-arrestin cells, luminescence, 90 min; % of EA-reagent control over plate median; activation, % at 11.2 µM; 6,700 tested, under 10 active;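 active means mean percent activation across replicates above the confirmation screen cutoff of 4.91%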
GPR119 ag = activates human GPR119 in a GPR151 counter-screen. AID 1508611. activation, % at 11.2 µM. 6,700 compounds, 0.3% hits. GPR119 PathHunter beta-arrestin cells, luminescence, 90 min; 0 = compound-well median, 100 = enzyme-acceptor control. shares compounds with GPR151 ag;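 active means mean percent activation in the counterscreen above 29.09%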;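 further: counterscreen on off-target GPR119 to flag nonselective hits from the GPR151 activator screen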
* hit, by the source's call; . = not tested or not shown; ! = not active in a repeat.

SMILES | GPR151 ag | MITF inh | FBW7 activator | TEAD-YAP inh | GPR151 conf act | GPR119 ag
CC(C)CN(CC(C)C)C(=O)c1ccc([N+](=O)[O-])o1 | -1 | -6 | 0 | -3 | . | .
CN1CCCN(Cc2ccc(F)cc2)CC1 | 6.0* | 49 | 0 | -3 | 0 | 17
O=C(/C=C/c1ccccc1)N1CCN(C2=NN=C(c3ccccc3)CS2)CC1 | 6.2* | 1 | 0 | -21 | -1 | -5
Cc1cccc(-n2cc(-c3ccccc3)c3c(NCc4ccccc4)ncnc32)c1 | 2 | 9 | 0 | -1 | . | .
COc1ccccc1-c1ocnc1C(=O)Nc1ccccc1C(=O)N1CCCC1 | 0 | 7 | 0 | 7 | . | .
O=C(NC1CCCCC1)c1cc(-c2ccccc2)on1 | 0 | 1 | 0 | -47 | . | .
COc1ccccc1NS(=O)(=O)c1cccc(C(F)(F)F)c1 | 6.8* | -6 | 0 | 3 | 0 | 10
COc1ccccc1NC(=O)c1cc2ccccc2oc1=Nc1ccc(Cl)cc1Cl | 9.2* | -2 | 0 | -19 | 0 | 9
CC(C(=O)NCCn1nc(-c2cccs2)oc1=O)c1ccccc1 (configuration not stated) | 0 | -4 | 0 | -7 | . | .
O=C(Nc1ccc(Br)cc1F)C1COc2ccccc2O1 (configuration not stated) | 0 | 11 | 0 | -53 | . | .
COc1ccc(C(=O)N/C(=C/c2ccccc2)C(=O)NC(C)C(=O)O)cc1 (configuration not stated) | 8.7* | 11 | 0 | 3 | 1 | 11
c1ccc(CN2CCC(N3CCN(C4CCCC4)CC3)CC2)cc1 | 5.1* | 31 | 0 | 11 | 0 | 6
c1ccc(CNc2ncnc3nc(N4CCc5ccccc5C4)[nH]c23)cc1 | 0 | 22 | 0 | -12 | . | .
Cc1ccc(S(=O)(=O)NC(C)C(=O)Nc2cccc(C(F)(F)F)c2)cc1 (configuration not stated) | 6.0* | 7 | 0 | 14 | 0 | 0
Cc1ccccc1NS(=O)(=O)c1ccc(-c2ccc(-n3cnnn3)cc2)cc1 | 5.7* | -1 | 0 | -13 | 1 | 12
NC(=O)c1cccc2nc3ccccc3nc12 | 8.8* | 1 | 0 | 4 | 0 | -8
CC1(CC(=O)Nc2ccccc2)Nc2ccccc2C(=O)N1c1ccccc1 (configuration not stated) | -2 | 18 | 1 | -7 | . | .
COc1ccc(S(=O)(=O)Nc2cccc3c([N+](=O)[O-])cccc23)cc1OC | 6.0* | -7 | 0 | -20 | 0 | 7
COc1ccc(-c2nc3c[n+](CC(N)=O)ccn3c2Nc2ccccc2C)cc1 | 6.7* | 13 | 0 | -7 | 0 | 3
O=C(Nc1nc(-c2ccc(I)cc2)cs1)c1ccc([N+](=O)[O-])s1 | 2 | 6 | 0 | -4 | . | .
CCCCC1CN(CCC(=O)NCc2csc(C)n2)Cc2ccccc2O1 (configuration not stated) | -1 | 11 | 1 | 19 | . | .
CCCCC(=O)Nc1nnc(S(=O)(=O)N(CC)c2ccc(Cl)cc2)s1 | 5.7* | -6 | 0 | 6 | 1 | 3
Cn1c(=N)c(C#N)cc2c(=O)n3ccccc3nc21 | -1 | 13 | 0 | -1 | . | .
Clc1ccc2nc(CSc3nncn3-c3ccccc3)cn2c1 | 5.1* | 1 | 0 | 1 | 0 | 6
O=C(C1CC12CCN(C1CCSCC1)CC2)N1CCc2ccccc2C1 (configuration not stated) | -1 | -7 | 0 | 5 | . | .
SMILES | GPR151 ag | MITF inh | FBW7 activator | TEAD-YAP inh | GPR151 conf act | GPR119 ag
O=C1NC(=O)/C(=C/c2ccc(-c3cc(Cl)ccc3Cl)o2)N1 | 1 | 20 | 0 | -4 | . | .
NC(=O)c1[nH]ncc1Nc1nccc(-c2ccccc2)n1 | -1 | 6 | 0 | -14 | . | .
CCn1c(=N)c(C(=O)NC2CCCC2)cc2c(=O)n3cccc(C)c3nc21 | 1 | 0 | 0 | 14 | . | .
N#C/C(=C/c1ccccc1[N+](=O)[O-])c1ccc2c(c1)OCO2 | 5.7* | 6 | 0 | -8 | 0 | -13
Cc1ccc(C(=O)c2ccccc2)cc1[N+](=O)[O-] | 8.7* | 12 | 0 | 3 | -1 | -1
COC(=O)c1cc(C)sc1NC(=S)N1CCCCCC1 | 8.7* | -8 | 0 | -22 | 1 | -1
CCOC(=O)COc1ccc(S(=O)(=O)NC(C)CC)cc1 (configuration not stated) | 5.3* | -4 | 0 | 4 | 0 | 9
CCOc1ccc(CCNS(=O)(=O)c2cc(-c3nnc(Nc4cccc(Cl)c4)c4ccccc34)ccc2C)cc1OCC | -1 | 3 | 0 | 10 | . | .
CCOC(=O)c1ccc(NC(=O)c2ccc(N3CCCCS3(=O)=O)cc2)cc1 | -1 | 11 | 0 | 23 | . | .
C=C(C)C1Cc2cc(/C=C/C(=O)O)c(O)cc2O1 (configuration not stated) | -1 | 14 | 0 | 9 | . | .
CSc1nccc(-c2cc(F)cc3c2OC(CNC(=O)c2cncs2)C3)n1 (configuration not stated) | 1 | 1 | 0 | -2 | . | .
COc1ccc(/C=C/C(=O)Nc2nc3c(s2)C(=O)CC(C)(C)C3)cc1 | 5.4* | 6 | 0 | 0 | 0 | 1
CC(=N)c1c(O)c2cc([N+](=O)[O-])ccc2oc1=O | 5.7* | 0 | 0 | 9 | 0 | 1
COC(=O)C1CCN(C(=O)c2cccc(OC)c2)CC1 | 0 | -4 | 0 | 9 | . | .
NC(C(=O)N1CCC(Oc2ccc3cnccc3c2)CC1)c1ccc(Cl)cc1 (configuration not stated) | 3 | 17 | 0 | 0 | . | .
Cn1c(C(=O)OC(C(=O)NCc2ccccc2)c2ccncc2)cc2occc21 (configuration not stated) | 0 | 6 | 0 | -6 | . | .
O=C(Nc1ccccc1)NC1(C(F)(F)F)Oc2ccc(Cl)cc2O1 (configuration not stated) | 5.2* | 5 | 0 | -1 | 0 | 5
CCC(C)NC(=O)c1cc(=O)[nH]c2ccc(Br)cc12 (configuration not stated) | 8.8* | 3 | 0 | 8 | 3 | 33*
Cc1csc(CN(C)C(=O)CC2C(=O)NCCN2CC2CCCCC2)n1 (configuration not stated) | 5.3* | 9 | 0 | 8 | -1 | -2
Cc1ccc2[nH]c(=O)c(CN(CC3CCCO3)S(=O)(=O)c3ccccc3)cc2c1 (configuration not stated) | 0 | -13 | 0 | -4 | . | .
O=C(CSc1nc2c(c(=O)[nH]1)CCC2)Nc1ccc(Cl)cc1F | 1 | 1 | 0 | 6 | . | .
CNS(=O)(=O)c1cccc(C(=O)OCCOc2ccc(Br)cc2)c1 | -2 | -10 | 0 | 7 | . | .
Cc1ccc(/C=C2\SC(=S)N(C)C2=O)o1 | 2 | 6 | 0 | 12 | . | .
